Data as given in PubChem BioAssay AID1159580 (chemical genetic matrix, 2015).
In all, about 5,500 compounds went through this assay and about 2,000 (36%) were called active. Inconclusive results (about 18%) are left out. Cut-off read from the data, not from the text of the source: active = normalized growth mostly below about 0.91 (no sharp cut-off); inconclusive = no clear call, values can overlap the other calls; inactive = mostly above about 0.92. The list shows a part of the results.

Assay: chemical genetic growth profiling, strain panel (AID 1159580);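 note: tested at 20 µM; growth read once vehicle control cultures reached saturation at 30 °C; 1 = growth at the plate median or of vehicle wells; lower values mean less growth of the strain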
Settings: growth OD

Measured: normalized growth

COc1cc(-c2oc3cc(O)ccc3c(=O)c2O)cc(OC)c1OC
inactive: S. cerevisiae deletion strains, locus YAL013W, strain DEP1, hits give low values 1.01 | S. cerevisiae deletion strains, locus YBR021W, strain FUR4, hits give low values 1.02 | S. cerevisiae deletion strains, locus YBR229C, strain ROT2, hits give low values 1.01 | S. cerevisiae deletion strains, locus YCL029C, strain bik1, hits give low values 1.01 | S. cerevisiae deletion strains, locus YDL035C, strain GPR1, hits give low values 1 | S. cerevisiae deletion strains, locus YDL074C, strain BRE1, hits give low values 0.996 | S. cerevisiae deletion strains, locus YDL101C, strain DUN1, hits give low values 0.999 | S. cerevisiae deletion strains, locus YDL134C, strain PPH21, hits give low values 1 | S. cerevisiae deletion strains, locus YDL185W, strain tfp1, hits give low values 0.996 | S. cerevisiae deletion strains, locus YDL192W, strain arf1, hits give low values 0.999 | S. cerevisiae deletion strains, locus YDR101C, strain arx1, hits give low values 1 | S. cerevisiae deletion strains, locus YDR150W, strain NUM1, hits give low values 1.01 | S. cerevisiae deletion strains, locus YDR162C, strain NBP2, hits give low values 0.989 | S. cerevisiae deletion strains, locus YDR318W, strain mcm21, hits give low values 1.02 | S. cerevisiae deletion strains, locus YDR388W, hits give low values 0.999 | S. cerevisiae deletion strains, locus YDR502C, strain sam2, hits give low values 1 | S. cerevisiae deletion strains, locus YEL061C, strain CIN8, hits give low values 0.998 | S. cerevisiae deletion strains, locus YER110C, hits give low values 1.01 | S. cerevisiae deletion strains, locus YER155C, strain BEM2, hits give low values 1.02 | S. cerevisiae deletion strains, locus YER167W, strain BCK2, hits give low values 1.02 | S. cerevisiae deletion strains, locus YGL078C, strain dbp3, hits give low values 0.995 | S. cerevisiae deletion strains, locus YGL086W, strain mad1, hits give low values 1.02 | S. cerevisiae deletion strains, locus YGL248W, strain PDE1, hits give low values 1 | S. cerevisiae deletion strains, locus YGR078C, strain PAC10, hits give low values 0.989 | S. cerevisiae deletion strains, locus YGR135W, strain pre9, hits give low values 0.981 | S. cerevisiae deletion strains, locus YGR229C, strain SMI1, hits give low values 0.98 | S. cerevisiae deletion strains, locus YGR252W, strain gcn5, hits give low values 1.06 | S. cerevisiae deletion strains, locus YHR030C, strain SLT2, hits give low values 1.01 | S. cerevisiae deletion strains, locus YHR079C, strain IRE1 (second series), hits give low values 1.01 | S. cerevisiae deletion strains, locus YHR094C, strain hxt1, hits give low values 1.01 | S. cerevisiae deletion strains, locus YHR129C, strain ARP1, hits give low values 0.998 | S. cerevisiae deletion strains, locus YHR200W, strain rpn10, hits give low values 1.01 | S. cerevisiae deletion strains, locus YIL066C, strain RNR3, hits give low values 1 | S. cerevisiae deletion strains, locus YIL073C, strain SPO22, hits give low values 1.05 | S. cerevisiae deletion strains, locus YIL125W, strain kgd1, hits give low values 1.01 | S. cerevisiae deletion strains, locus YIR030C, strain dcg1, hits give low values 1.01 | S. cerevisiae deletion strains, locus YJL095W, strain BCK1, hits give low values 0.984 | S. cerevisiae deletion strains, locus YJL134W, strain LCB3, hits give low values 0.996 | S. cerevisiae deletion strains, locus YJL168C, strain set2, hits give low values 1.01 | S. cerevisiae deletion strains, locus YJL187C, strain SWE1 (second series), hits give low values 0.99 | S. cerevisiae deletion strains, locus YJR043C, strain POL32, hits give low values 1.01 | S. cerevisiae deletion strains, locus YJR075W, strain HOC1, hits give low values 1.01 | S. cerevisiae deletion strains, locus YKL009W, strain mrt4, hits give low values 1.04 | S. cerevisiae deletion strains, locus YKL068W, hits give low values 0.998 | S. cerevisiae deletion strains, locus YKL085W, strain MDH1 (second series), hits give low values 1.02 | S. cerevisiae deletion strains, locus YKL085W, strain MDH1, hits give low values 1.02 | S. cerevisiae deletion strains, locus YKL190W, strain CNB1, hits give low values 1.01 | S. cerevisiae deletion strains, locus YKR001C, strain vps1, hits give low values 1.01 | S. cerevisiae deletion strains, locus YLR039C, strain RIC1, hits give low values 1.02 | S. cerevisiae deletion strains, locus YLR058C, strain SHM2, hits give low values 0.999 | S. cerevisiae deletion strains, locus YLR102C, strain apc9, hits give low values 1.01 | S. cerevisiae deletion strains, locus YLR262C, strain YPT6, hits give low values 0.979 | S. cerevisiae deletion strains, locus YLR268W, strain sec22, hits give low values 1 | S. cerevisiae deletion strains, locus YLR330W, strain CHS5, hits give low values 1 | S. cerevisiae deletion strains, locus YLR342W, strain FKS1 (second series), hits give low values 1.05 | S. cerevisiae deletion strains, locus YLR371W, strain rom2, hits give low values 1.02 | S. cerevisiae deletion strains, locus YLR418C, strain cdc73, hits give low values 0.974 | S. cerevisiae deletion strains, locus YML016C, strain PPZ1, hits give low values 1 | S. cerevisiae deletion strains, locus YML032C, strain rad52, hits give low values 1.03 | S. cerevisiae deletion strains, locus YML124C, strain tub3, hits give low values 1.01 | S. cerevisiae deletion strains, locus YMR078C, strain ctf18, hits give low values 1.02 | S. cerevisiae deletion strains, locus YMR223W, strain ubp8, hits give low values 1.01 | S. cerevisiae deletion strains, locus YMR263W, strain SAP30, hits give low values 1.01 | S. cerevisiae deletion strains, locus YMR307W, strain GAS1, hits give low values 0.995 | S. cerevisiae deletion strains, locus YNL067W, strain RPL9B, hits give low values 0.986 | S. cerevisiae deletion strains, locus YNL128W, strain TEP1, hits give low values 0.996 | S. cerevisiae deletion strains, locus YNL153C, strain GIM3, hits give low values 0.986 | S. cerevisiae deletion strains, locus YNL233W, strain BNI4, hits give low values 0.969 | S. cerevisiae deletion strains, locus YNL250W, strain rad50, hits give low values 1 | S. cerevisiae deletion strains, locus YNL271C, strain bni1, hits give low values 1.02 | S. cerevisiae deletion strains, locus YNL298W, strain CLA4, hits give low values 1.01 | S. cerevisiae deletion strains, locus YNL307C, strain MCK1, hits give low values 1.02 | S. cerevisiae deletion strains, locus YNL322C, strain KRE1, hits give low values 1 | S. cerevisiae deletion strains, locus YNR052C, strain pop2, hits give low values 1.02 | S. cerevisiae deletion strains, locus YOL006C, strain TOP1, hits give low values 0.999 | S. cerevisiae deletion strains, locus YOL012C, strain htz1 1.14 | S. cerevisiae deletion strains, locus YOL147C, strain pex11, hits give low values 1.01 | S. cerevisiae deletion strains, locus YOR061W, strain CKA2, hits give low values 1 | S. cerevisiae deletion strains, locus YOR069W, strain VPS5, hits give low values 1 | S. cerevisiae deletion strains, locus YOR136W, strain idh2, hits give low values 1.02 | S. cerevisiae deletion strains, locus YOR144C, strain elg1, hits give low values 1 | S. cerevisiae deletion strains, locus YOR184W, strain ser1, hits give low values 1.04 | S. cerevisiae deletion strains, locus YOR316C, strain cot1, hits give low values 1 | S. cerevisiae deletion strains, locus YPL055C, strain LGE1, hits give low values 1 | S. cerevisiae deletion strains, locus YPL241C, strain CIN2, hits give low values 1.01 | S. cerevisiae deletion strains, locus YPR119W, strain clb2, hits give low values 1 | S. cerevisiae deletion strains, locus YPR141C, strain kar3, hits give low values 1.01 | S. cerevisiae deletion strains, locus YPR163C, strain tif3, hits give low values 0.991 | S. cerevisiae deletion strains, locus YPR167C, strain met16, hits give low values 1.01 | S. cerevisiae deletion strains, strain wtn01, hits give low values 1 | S. cerevisiae strains, strain wild type, hits give low values 0.994
